Legend:
[1] = target: Mitogen-activated protein kinase 3 (Homo sapiens) (UniProt P27361); conditions: at 1 µM;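 note: values are mean percent inhibition of MAPK3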
[2] = target: SRSF protein kinase 3 (Homo sapiens) (UniProt Q9UPE1); conditions: at 0.1 µM
[3] = target: SRSF protein kinase 3 (Homo sapiens) (UniProt Q9UPE1); conditions: at 1 µM
[4] = target: Mitogen-activated protein kinase 14 (Homo sapiens) (UniProt Q16539); conditions: at 0.1 µM
[5] = target: Mitogen-activated protein kinase 14 (Homo sapiens) (UniProt Q16539); conditions: at 1 µM
[6] = target: Mitogen-activated protein kinase 11 (Homo sapiens) (UniProt Q15759); conditions: at 0.1 µM
[7] = target: Mitogen-activated protein kinase 11 (Homo sapiens) (UniProt Q15759); conditions: at 1 µM
[8] = target: T1, Mitogen-activated protein kinase 13 (Homo sapiens) (UniProt O15264); conditions: at 0.1 µM
T1 sequence (whole entry): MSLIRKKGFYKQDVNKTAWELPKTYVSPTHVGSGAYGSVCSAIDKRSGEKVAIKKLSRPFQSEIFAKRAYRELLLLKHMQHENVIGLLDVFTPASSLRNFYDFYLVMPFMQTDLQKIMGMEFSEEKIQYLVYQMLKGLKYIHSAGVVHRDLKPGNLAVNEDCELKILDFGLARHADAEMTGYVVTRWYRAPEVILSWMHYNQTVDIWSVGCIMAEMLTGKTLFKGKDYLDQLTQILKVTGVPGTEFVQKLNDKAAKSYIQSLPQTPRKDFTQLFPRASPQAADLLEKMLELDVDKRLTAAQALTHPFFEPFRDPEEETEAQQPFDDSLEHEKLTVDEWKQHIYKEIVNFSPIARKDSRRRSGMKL

[9] = target: T1, Mitogen-activated protein kinase 13 (Homo sapiens); conditions: at 1 µM
[10] = target: T2, Mitogen-activated protein kinase 12 (Homo sapiens) (UniProt P53778); conditions: at 0.1 µM
T2 sequence (whole entry): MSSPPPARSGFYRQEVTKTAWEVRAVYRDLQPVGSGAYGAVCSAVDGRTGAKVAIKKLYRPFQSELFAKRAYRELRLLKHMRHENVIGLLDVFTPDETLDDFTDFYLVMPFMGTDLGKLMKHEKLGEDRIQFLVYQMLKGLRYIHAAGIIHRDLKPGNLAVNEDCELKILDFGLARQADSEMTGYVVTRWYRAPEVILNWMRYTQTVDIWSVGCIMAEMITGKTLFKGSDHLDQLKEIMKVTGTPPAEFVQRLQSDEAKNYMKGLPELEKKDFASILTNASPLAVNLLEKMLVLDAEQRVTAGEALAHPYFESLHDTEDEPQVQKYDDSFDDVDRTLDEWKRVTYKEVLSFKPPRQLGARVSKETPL

[11] = target: T2, Mitogen-activated protein kinase 12 (Homo sapiens); conditions: at 1 µM
[12] = target: SRSF protein kinase 1 (Homo sapiens) (UniProt Q96SB4); conditions: at 0.1 µM
[13] = target: SRSF protein kinase 1 (Homo sapiens) (UniProt Q96SB4); conditions: at 1 µM
[14] = target: Phosphatidylinositol 4,5-bisphosphate 3-kinase catalytic subunit alpha isoform (Homo sapiens) (UniProt P42336); conditions: at 0.1 µM
[15] = target: Phosphatidylinositol 4,5-bisphosphate 3-kinase catalytic subunit alpha isoform (Homo sapiens) (UniProt P42336); conditions: at 1 µM
[16] = target: T3, Phosphatidylinositol 4,5-bisphosphate 3-kinase catalytic subunit delta isoform (Homo sapiens) (UniProt O00329); conditions: at 0.1 µM
T3 sequence (whole entry): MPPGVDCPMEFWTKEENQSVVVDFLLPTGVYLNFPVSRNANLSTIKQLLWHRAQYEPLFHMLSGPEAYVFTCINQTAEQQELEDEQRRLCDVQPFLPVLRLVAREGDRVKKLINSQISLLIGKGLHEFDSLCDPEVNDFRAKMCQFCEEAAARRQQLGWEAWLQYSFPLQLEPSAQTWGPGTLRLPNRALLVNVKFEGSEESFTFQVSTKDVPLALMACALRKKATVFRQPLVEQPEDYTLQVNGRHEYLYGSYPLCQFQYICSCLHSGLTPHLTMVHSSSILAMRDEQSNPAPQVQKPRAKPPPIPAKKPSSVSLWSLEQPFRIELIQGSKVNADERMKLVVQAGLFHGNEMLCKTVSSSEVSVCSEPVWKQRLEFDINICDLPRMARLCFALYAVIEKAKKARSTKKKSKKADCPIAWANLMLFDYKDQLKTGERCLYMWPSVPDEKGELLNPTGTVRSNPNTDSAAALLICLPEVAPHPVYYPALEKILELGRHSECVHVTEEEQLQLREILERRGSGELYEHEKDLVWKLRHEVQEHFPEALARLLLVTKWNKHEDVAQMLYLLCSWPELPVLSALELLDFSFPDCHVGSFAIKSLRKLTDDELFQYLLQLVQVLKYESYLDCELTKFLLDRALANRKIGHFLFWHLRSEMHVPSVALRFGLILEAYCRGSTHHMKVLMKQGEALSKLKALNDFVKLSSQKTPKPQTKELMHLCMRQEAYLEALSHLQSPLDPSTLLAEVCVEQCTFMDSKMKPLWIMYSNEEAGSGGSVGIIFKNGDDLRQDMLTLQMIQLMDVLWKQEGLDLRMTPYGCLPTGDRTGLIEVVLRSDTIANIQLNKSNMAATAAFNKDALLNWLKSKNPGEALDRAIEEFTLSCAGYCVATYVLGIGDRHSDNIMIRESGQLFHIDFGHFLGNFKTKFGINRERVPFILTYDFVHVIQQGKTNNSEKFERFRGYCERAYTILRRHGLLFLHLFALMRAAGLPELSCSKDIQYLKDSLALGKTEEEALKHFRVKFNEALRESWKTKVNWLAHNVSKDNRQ

[17] = target: T3, Phosphatidylinositol 4,5-bisphosphate 3-kinase catalytic subunit delta isoform (Homo sapiens); conditions: at 1 µM
[18] = target: Phosphatidylinositol 4-kinase beta (Homo sapiens) (UniProt Q9UBF8); conditions: at 0.1 µM
[19] = target: Phosphatidylinositol 4-kinase beta (Homo sapiens) (UniProt Q9UBF8); conditions: at 1 µM
[20] = target: Sphingosine kinase 1 (Homo sapiens) (UniProt Q9NYA1); conditions: at 0.1 µM;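 note: mean percent inhibition of SPHK1 activity, measured within the GSK PKIS screening panel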
Sequence of Sphingosine kinase 1 (Homo sapiens) (Q9NYA1 whole entry): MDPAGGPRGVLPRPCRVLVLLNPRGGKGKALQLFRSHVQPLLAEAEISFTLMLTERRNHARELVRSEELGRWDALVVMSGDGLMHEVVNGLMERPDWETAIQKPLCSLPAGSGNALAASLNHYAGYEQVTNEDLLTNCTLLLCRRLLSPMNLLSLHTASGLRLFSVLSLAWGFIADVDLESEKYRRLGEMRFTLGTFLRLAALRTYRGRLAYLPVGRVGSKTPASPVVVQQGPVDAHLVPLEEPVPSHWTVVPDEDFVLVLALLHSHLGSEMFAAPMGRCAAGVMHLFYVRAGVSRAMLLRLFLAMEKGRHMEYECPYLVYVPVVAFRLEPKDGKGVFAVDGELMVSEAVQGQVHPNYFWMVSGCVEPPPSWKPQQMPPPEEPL

Sequence of Mitogen-activated protein kinase 11 (Homo sapiens) (Q15759 whole entry): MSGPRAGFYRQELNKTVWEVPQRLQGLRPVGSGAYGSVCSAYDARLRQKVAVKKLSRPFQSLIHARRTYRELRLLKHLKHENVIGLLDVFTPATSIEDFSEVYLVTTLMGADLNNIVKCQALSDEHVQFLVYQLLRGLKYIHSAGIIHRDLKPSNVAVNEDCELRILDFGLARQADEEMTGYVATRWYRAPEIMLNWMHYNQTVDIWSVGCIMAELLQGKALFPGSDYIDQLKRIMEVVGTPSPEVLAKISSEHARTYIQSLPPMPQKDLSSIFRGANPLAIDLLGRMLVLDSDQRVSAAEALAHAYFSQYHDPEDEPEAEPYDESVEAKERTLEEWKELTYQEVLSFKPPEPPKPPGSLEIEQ
Sequence of Mitogen-activated protein kinase 14 (Homo sapiens) (Q16539 whole entry): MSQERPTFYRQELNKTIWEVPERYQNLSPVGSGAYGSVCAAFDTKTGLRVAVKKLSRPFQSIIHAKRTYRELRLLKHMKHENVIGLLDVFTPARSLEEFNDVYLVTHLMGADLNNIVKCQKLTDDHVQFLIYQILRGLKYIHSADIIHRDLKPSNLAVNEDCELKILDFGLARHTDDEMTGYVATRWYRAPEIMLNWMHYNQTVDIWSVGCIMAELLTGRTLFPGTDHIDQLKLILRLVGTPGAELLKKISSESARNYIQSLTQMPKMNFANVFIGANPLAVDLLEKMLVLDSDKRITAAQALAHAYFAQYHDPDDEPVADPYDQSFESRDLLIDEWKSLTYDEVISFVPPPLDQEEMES
Sequence of SRSF protein kinase 1 (Homo sapiens) (Q96SB4 whole entry, canonical isoform): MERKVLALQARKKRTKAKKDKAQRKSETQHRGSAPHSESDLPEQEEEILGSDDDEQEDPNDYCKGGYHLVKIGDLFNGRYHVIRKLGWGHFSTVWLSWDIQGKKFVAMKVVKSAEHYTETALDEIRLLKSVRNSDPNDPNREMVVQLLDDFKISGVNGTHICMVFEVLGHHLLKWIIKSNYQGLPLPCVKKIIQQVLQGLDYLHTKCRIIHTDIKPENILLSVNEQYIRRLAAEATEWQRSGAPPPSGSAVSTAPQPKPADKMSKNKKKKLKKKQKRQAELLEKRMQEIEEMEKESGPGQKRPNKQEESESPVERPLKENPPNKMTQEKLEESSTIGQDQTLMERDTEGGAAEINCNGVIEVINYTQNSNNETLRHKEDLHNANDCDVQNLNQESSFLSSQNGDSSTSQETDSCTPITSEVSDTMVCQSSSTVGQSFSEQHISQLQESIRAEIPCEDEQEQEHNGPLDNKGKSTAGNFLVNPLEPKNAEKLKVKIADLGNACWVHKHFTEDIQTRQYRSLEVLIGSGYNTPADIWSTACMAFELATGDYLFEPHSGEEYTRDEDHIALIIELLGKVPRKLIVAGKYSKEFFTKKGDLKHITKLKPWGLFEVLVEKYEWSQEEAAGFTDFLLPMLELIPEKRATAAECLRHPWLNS
Sequence of Phosphatidylinositol 4,5-bisphosphate 3-kinase catalytic subunit alpha isoform (Homo sapiens) (P42336 whole entry, canonical isoform): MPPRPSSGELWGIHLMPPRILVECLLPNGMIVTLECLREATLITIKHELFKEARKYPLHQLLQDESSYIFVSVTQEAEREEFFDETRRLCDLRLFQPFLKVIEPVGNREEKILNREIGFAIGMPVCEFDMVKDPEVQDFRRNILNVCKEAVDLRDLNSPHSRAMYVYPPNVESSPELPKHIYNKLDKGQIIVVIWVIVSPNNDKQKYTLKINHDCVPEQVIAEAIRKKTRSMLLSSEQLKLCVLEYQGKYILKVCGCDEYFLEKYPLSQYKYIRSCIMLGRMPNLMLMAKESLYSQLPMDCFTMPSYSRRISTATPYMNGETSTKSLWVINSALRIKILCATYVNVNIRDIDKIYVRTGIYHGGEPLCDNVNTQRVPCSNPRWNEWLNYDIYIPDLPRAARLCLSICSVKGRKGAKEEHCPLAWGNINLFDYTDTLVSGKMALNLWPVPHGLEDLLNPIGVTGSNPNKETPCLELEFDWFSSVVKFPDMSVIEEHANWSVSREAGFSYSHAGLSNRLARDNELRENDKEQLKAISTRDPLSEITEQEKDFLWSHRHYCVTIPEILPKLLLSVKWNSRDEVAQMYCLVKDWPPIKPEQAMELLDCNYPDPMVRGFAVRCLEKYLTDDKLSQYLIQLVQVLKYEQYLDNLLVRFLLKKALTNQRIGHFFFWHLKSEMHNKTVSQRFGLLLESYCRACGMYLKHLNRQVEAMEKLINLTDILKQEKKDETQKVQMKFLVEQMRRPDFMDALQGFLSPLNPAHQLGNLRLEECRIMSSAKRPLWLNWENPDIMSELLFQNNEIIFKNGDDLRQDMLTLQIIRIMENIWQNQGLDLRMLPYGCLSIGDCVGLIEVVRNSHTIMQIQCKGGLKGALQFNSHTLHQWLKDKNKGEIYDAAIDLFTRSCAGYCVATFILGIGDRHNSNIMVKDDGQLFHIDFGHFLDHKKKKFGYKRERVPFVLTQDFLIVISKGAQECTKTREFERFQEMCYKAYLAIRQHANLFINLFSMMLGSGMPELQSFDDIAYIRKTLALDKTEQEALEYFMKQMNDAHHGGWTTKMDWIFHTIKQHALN
Sequence of Phosphatidylinositol 4-kinase beta (Homo sapiens) (Q9UBF8 2-816 limits assumed): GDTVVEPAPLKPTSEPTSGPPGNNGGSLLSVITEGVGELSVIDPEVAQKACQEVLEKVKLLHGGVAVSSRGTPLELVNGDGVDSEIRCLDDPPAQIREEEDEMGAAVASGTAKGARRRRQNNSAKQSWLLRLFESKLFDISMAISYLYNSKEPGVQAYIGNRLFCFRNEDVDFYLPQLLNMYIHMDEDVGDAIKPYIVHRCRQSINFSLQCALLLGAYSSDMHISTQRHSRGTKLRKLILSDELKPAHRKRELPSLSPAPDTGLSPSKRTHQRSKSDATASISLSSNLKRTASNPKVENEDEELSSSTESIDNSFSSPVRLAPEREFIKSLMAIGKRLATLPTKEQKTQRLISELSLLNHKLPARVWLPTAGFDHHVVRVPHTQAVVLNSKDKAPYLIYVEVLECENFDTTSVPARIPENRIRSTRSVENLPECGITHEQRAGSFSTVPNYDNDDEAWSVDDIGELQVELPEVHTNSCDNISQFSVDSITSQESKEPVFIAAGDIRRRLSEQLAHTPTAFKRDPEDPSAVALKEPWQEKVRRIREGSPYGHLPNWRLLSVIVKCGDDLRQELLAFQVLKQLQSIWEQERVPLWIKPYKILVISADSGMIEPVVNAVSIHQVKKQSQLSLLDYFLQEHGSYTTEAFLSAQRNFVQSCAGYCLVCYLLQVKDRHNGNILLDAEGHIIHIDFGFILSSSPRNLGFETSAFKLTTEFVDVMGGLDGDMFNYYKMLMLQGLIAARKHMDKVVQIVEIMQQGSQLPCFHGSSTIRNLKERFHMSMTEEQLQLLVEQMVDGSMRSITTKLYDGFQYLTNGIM
Sequence of SRSF protein kinase 3 (Homo sapiens) (Q9UPE1 whole entry): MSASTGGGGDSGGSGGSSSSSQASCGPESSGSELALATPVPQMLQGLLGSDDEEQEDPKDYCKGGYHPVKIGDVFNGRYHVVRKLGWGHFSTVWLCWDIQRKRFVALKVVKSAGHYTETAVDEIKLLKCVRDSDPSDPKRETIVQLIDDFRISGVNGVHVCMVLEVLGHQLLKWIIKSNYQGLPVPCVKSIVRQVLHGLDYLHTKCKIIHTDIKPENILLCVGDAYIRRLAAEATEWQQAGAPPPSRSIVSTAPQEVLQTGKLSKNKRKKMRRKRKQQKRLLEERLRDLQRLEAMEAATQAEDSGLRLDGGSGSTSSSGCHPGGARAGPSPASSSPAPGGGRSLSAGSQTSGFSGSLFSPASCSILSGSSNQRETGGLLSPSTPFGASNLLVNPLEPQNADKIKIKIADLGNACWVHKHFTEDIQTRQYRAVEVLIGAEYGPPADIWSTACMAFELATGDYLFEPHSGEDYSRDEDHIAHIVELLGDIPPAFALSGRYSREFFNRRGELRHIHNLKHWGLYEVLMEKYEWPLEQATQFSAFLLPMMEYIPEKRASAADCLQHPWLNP
Sequence of Mitogen-activated protein kinase 3 (Homo sapiens) (P27361 whole entry): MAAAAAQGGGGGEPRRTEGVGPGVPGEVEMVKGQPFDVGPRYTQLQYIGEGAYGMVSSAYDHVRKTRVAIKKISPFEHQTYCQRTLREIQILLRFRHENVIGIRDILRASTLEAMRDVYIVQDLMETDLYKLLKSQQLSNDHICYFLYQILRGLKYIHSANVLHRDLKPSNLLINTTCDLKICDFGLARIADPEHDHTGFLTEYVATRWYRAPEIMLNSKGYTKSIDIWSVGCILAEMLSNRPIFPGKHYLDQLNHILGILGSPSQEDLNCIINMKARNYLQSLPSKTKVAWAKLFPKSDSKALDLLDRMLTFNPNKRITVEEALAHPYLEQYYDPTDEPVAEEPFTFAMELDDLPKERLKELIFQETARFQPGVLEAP

SMILES	inhibition [1] [%]	inhibition [2] [%]	inhibition [3] [%]	inhibition [4] [%]	inhibition [5] [%]	inhibition [6] [%]	inhibition [7] [%]	inhibition [8] [%]	inhibition [9] [%]	inhibition [10] [%]	inhibition [11] [%]	inhibition [12] [%]	inhibition [13] [%]	inhibition [14] [%]	inhibition [15] [%]	inhibition [16] [%]	inhibition [17] [%]	inhibition [18] [%]	inhibition [19] [%]	inhibition [20] [%]
Fc1ccc(-c2nc3n(c2-c2ccncc2)CCS3)cc1	4.33	-1.07	-0.89	19.8	67.4	8.81	13.1	1.46	5.36	1.62	3.41	-1.99	-4.38	3.77	4.45	3.17	4.9	-3.93	0.29	-3.68
NCc1ccc(-n2c(-c3nonc3N)nc3cnccc32)cc1	5.64	-0.85	-1.47	4.72	10	5.07	11	2.2	7.37	3.52	3.74	-2.56	-1.45	4.81	4.8	3.69	6.07	–	5.38	1.89
O=C1Nc2ccccc2/C1=C/Nc1ccc(-n2cncn2)cc1	6.36	-3.04	-0.36	2.12	6.86	5.3	8.05	2.33	5.56	2.03	3.66	-1.28	1.26	3.26	3.95	1.81	2.88	–	-9.88	1.74
Cc1ccc(NC(=O)c2ccoc2)cc1-c1ccc(C(=O)NCC2CC2)cc1	2.32	-2.54	-1.92	–	–	27.8	61.2	2.82	0.81	2.37	1.97	-1.34	-0.85	2.81	3.57	1.77	2.51	1.89	-1.62	0
C[C@@H](Oc1cc(-n2cnc3ccc(OC4CCN(C)CC4)cc32)sc1C(N)=O)c1ccccc1Cl	4.52	-2.03	-0.98	9.29	10.7	2.89	3.75	4.78	6.01	4.13	5.86	-2.69	-1.4	5.06	19.7	9.45	62.5	-3.18	3.72	-2.98

— ChEMBL document CHEMBL1961873, “Compounds: GSK PKIS; Assays: Nanosyn kinase panel” (2012)
